Data as given in PubChem BioAssay (NCI).
The panel holds about 83,000 compounds, 20% with a hit somewhere; the sample as a whole holds those more often.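 Single-dose data. Exposure time 48 hours. Values below 10 considered active.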 A number with no mark means an inactive call. Active and inactive are the calls of the source.

Assays:
Assay in all cases: NCI-60 one-dose screen, 48 h (100 = growth as untreated, 0 = no growth, -100 = all killed)
Details in all cases: 10 µM unless noted
SK-MEL-2 melanoma = system: SK-MEL-2 melanoma
EKVX NSCLC = system: EKVX NSCLC
SN12C renal = system: SN12C renal
UO-31 renal = system: UO-31 renal
TK-10 renal = system: TK-10 renal
ACHN renal = system: ACHN renal
CAKI-1 renal = system: CAKI-1 renal
A498 renal = system: A498 renal
CCRF-CEM leukemia = system: CCRF-CEM leukemia
MOLT-4 leukemia = system: MOLT-4 leukemia
SR leukemia = system: SR leukemia
RPMI-8226 leukemia = system: RPMI-8226 leukemia
OVCAR-8 ovarian = system: OVCAR-8 ovarian
OVCAR-5 ovarian = system: OVCAR-5 ovarian
OVCAR-4 ovarian = system: OVCAR-4 ovarian
SK-OV-3 ovarian = system: SK-OV-3 ovarian
IGROV1 ovarian = system: IGROV1 ovarian
OVCAR-3 ovarian = system: OVCAR-3 ovarian
HS 578T breast = system: HS 578T breast
NCI/ADR-RES ovarian = system: NCI/ADR-RES ovarian

Row | Compound | growth (SK-MEL-2 melanoma) | growth (EKVX NSCLC) | growth (SN12C renal) | growth (UO-31 renal) | growth (TK-10 renal) | growth (ACHN renal) | growth (CAKI-1 renal) | growth (A498 renal) | growth (CCRF-CEM leukemia) | growth (MOLT-4 leukemia) | growth (SR leukemia) | growth (RPMI-8226 leukemia) | growth (OVCAR-8 ovarian) | growth (OVCAR-5 ovarian) | growth (OVCAR-4 ovarian) | growth (SK-OV-3 ovarian) | growth (IGROV1 ovarian) | growth (OVCAR-3 ovarian) | growth (HS 578T breast) | growth (NCI/ADR-RES ovarian)
1 | CCCc1cc(=O)n2c(C(=O)Nc3cccc(C(=O)OCC)c3)c(C(=O)Nc3ccc(F)cc3)sc2n1 | 63.4% [30 µM] | 92.8% [30 µM] | 28.8% [30 µM] | 15.7% [30 µM] | 45% [30 µM] | 38.9% [30 µM] | 17.3% [30 µM] | 8.74% [30 µM] (active) | 40.9% [30 µM] | 127% [30 µM] | 82.4% [30 µM] | 57% [30 µM] | -19.2% [30 µM] (active) | 71.2% [30 µM] | 9.71% [30 µM] (active) | 62.2% [30 µM] | 42.2% [30 µM] | -4.26% [30 µM] (active) | 14.3% [30 µM] | 47.3% [30 µM]
2 | NC(=O)c1cc(Br)ccc1NC(=O)/C=C/c1ccccc1 | 47.7% | 46.4% | 48.3% | 37.7% | 98.7% | 64.4% | 53.2% | 59.7% | 9.57% (active) | 36.8% | -10.1% (active) | 24.4% | 54.4% | 49.9% | 35.8% | 31.1% | 86.6% | -12.2% (active) | 16.3% | 11%
3 | COc1cc2c(cc1-c1c(C)noc1C)ncc1nc(C3CCCC3)n([C@H](C)COC(F)F)c12 | 67.8% | 44.2% | 57.3% | -30% (active) | 30.6% | 32.9% | 18.7% | -27.3% (active) | 48.7% | 42.3% | 18.7% | 14.7% | 38.6% | 78% | 40.9% | 7.48% (active) | 42.1% | 36.5% | 11% | 35.5%
4 | CCOc1nc(-c2ccccc2)cc2c(O)c(C(=O)O)[nH]c(=O)c12 | 95.3% | 98.2% | 111% | 87.1% | 134% | 100% | 105% | 119% | 83% | 92.4% | 98.1% | 58.1% | 107% | 104% | 99% | 97.5% | 96.1% | 101% | 104% | 60.9%
5 | COc1ccc(-c2cc(=O)c3c(OC)c4ccoc4cc3o2)cc1 | 131% | 86.3% | 93.8% | 90.7% | 108% | 102% | 103% | 121% | 109% | 84.7% | 82.4% | 102% | 99.2% | 93.6% | 109% | 112% | 113% | 106% | 120% | 96.2%
6 | CN(Cc1cc(Cl)cc(Cl)c1O)Cc1cc(Cl)cc(Cl)c1O | 93.5% | 83.6% | 71.1% | 46.2% | 61.4% | 52.8% | 42.9% | 89.6% | 48.7% | 47.7% | 62.6% | 70.7% | 63.6% | 89.8% | 40.2% | 78.3% | 54.2% | 49.1% | 92.8% | 62.4%
7 | COc1ccc(S(=O)(=O)N2CCN(C)CC2)cc1NC(=O)c1[nH]c(C)c2c1CCCCC2=O | 79.6% | 58.4% | 60.4% | 37% | 33.4% | 58.6% | 21.2% | 60.9% | 75.5% | 81.4% | 58.2% | 32.6% | 63% | 59.5% | 57% | 44.7% | 47% | 66.6% | 28.9% | 96.9%
